Reference: PubChem BioAssay AID847 (SRMLSC, 2007)
About 190 (0.46%) of roughly 41,000 compounds were called active. What follows is part of a selection rich in actives, with near analogues and random picks from the rest. Unmarked numbers belong to inactive results.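 Rule for the calls: active = viability at or below the median of all test compounds minus 3 SD, in both replicates if run twice (cut at about 45% in these data); inconclusive = duplicate replicates that disagree with each other; inactive = viability above that cutoff in every replicate.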

Test: SK-BR-3 proliferation inhibitors, primary screen, cell-based, human, 24 h (AID 847);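 note: 100% = median untreated cell wells and 0% = median positive control drug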
Conditions: SK-BR-3 viability, CellTiter-Glo ATP luminescence, at 10 µM, stronger effect = lower value

SMILES | viability [%]
Cc1ccc2[nH]c(=O)c(COC(=O)c3ccccn3)cc2c1 | 100
CC(=O)c1cc(-c2ccccc2)[nH]c1N1CCCC1 | 89.9
CC1(C)NC(=O)N(CCOc2cccc(Oc3ccccc3)c2)C1=O | 94.6
COc1ccc(C(=O)N2CCC(C(=O)Nc3cccc(C)c3)CC2)cc1OC | 106
O=C(NCc1cccs1)C1CCN(S(=O)(=O)c2ccc3c(c2)OCCO3)CC1 | 95.3
CSc1nsc(SC)c1NC(=O)OC1CCCCC1 | 106
CCn1cc(NC(=O)Nc2ccc(OC)c(OC)c2)c(C(N)=O)n1 | 90.8
CCOC(=O)c1sc(NC(=O)c2cc(S(=O)(=O)N3CCOCC3)ccc2C)nc1C | 88.3
CCc1ccc(-c2nnn(Cc3nn[nH]n3)n2)cc1 | 112
O=C(O)c1ccc(F)c(S(=O)(=O)Nc2ccccc2)c1 | 99.6
COc1ccc(C2C(C#N)=C(N)Oc3n[nH]c(C)c32)cc1CN1CCN(c2ccc(F)cc2)CC1 (stereo not drawn) | 67
COC(=O)[C@H](CCSC)NC(=O)Nc1ccc(OC)cc1 | 86.4
O=C(c1cccc(S(=O)(=O)N2CCOCC2)c1)N1CCOCC1 | 94.3
CC1Cc2ccccc2N1C(=O)CSc1nnc(-c2ccc(S(=O)(=O)N3CCCCC3)cc2)o1 (stereo not drawn) | 96
CCn1nc(NC(=O)c2ccco2)c2cc3ccc(C)cc3nc21 | 79.8
COc1cc(C(=O)Nc2nccs2)cc(OC)c1OC | 98.8
CN(C)c1ccc(CNC23CN4CN(CN(C4)C2)C3)cc1 | 99
CC(C)C(c1nnnn1CCc1ccccc1)N1CCN(C(=O)c2ccco2)CC1 (stereo not drawn) | 102
c1nc(COc2nsnc2N2CCOCC2)cs1 | 90.4
Cc1cccc(OCc2nnc(SCC(=O)N3CCN(C(=O)c4ccco4)CC3)n2C)c1C | 112
O=C1CCCc2c1[nH]c1ccc(Br)cc21 | 94.5
Cc1cc(N2CCN(Cc3ccc4c(c3)OCO4)CC2)n2ncnc2n1 | 88.1

SMILES | viability [%]
CC1(C)CC(=O)C(C2=NC(C)(C)Cc3ccccc32)=C(O)C1 | 99.5
CSCCC(Nc1nc2ccccc2s1)C(=O)O (stereo not drawn) | 81.1
C=CCC(NCCCO)c1cccc(OC)c1OC (stereo not drawn) | 107
CCCOc1ccc(CN(CCO)CCO)cc1C(=O)OC | 94.7
O=C1NC(c2cc3c(cc2Cl)OCO3)Oc2ccccc21 (stereo not drawn) | 110
O=C(c1cccs1)N(C(=O)c1cccs1)c1ccccn1 | 75
O=C(NC1CCCC1)c1ccc(Br)s1 | 90.4
CCOC(=O)c1ccccc1NC(=O)CC1Nc2ccccc2NC1=O (stereo not drawn) | 47.2
Cc1ccc(S(=O)(=O)N2CCC(C(=O)N[C@@H](C)C(=O)NCCc3ccccc3)CC2)cc1 | 100
CCOC(=O)Cn1c(SC)nc2sc3c(c2c1=O)CC(C)(C)OC3 | 93.7
CCOC(=O)CCc1c(C)c2ccc(OCc3nn[nH]n3)c(C)c2oc1=O | 91.2
COc1ccc(S(=O)(=O)N2CCOCC2)cc1C(=O)Nc1nc2ccccc2s1 | 87.8
CCC(=O)Nc1ccccc1C(=O)N1CCN(Cc2ccccc2)CC1 | 90.1
O=C(c1ccco1)N(Cc1nc2ccccc2c(=O)[nH]1)C1CCCC1 | 87.8
CCOC(=O)C1CCCN(C(=O)c2cncc(Br)c2)C1 (stereo not drawn) | 89.5
CC(=O)N1CCC(C(=O)Nc2nc(-c3ccccc3)ns2)CC1 | 96.3
COC(=O)c1cn(CC(=O)NCc2cccs2)c2ccccc12 | 108
CCc1nnc(NC(=O)CSc2nnc(COc3ccc(C#N)cc3)n2-c2ccccc2)s1 | 86
O=S(=O)(c1ccccc1)N(CC(O)CN1CCCCC1)c1ccccc1 (stereo not drawn) | 93
CCOC(=O)c1cnc(-n2nc(C)cc2C)nc1-n1nc(C)cc1C | 108
Cc1cc(NC(=O)CCC2COc3ccccc3O2)no1 (stereo not drawn) | 94.5
